Laboratory results taken from PubChem BioAssay AID1434 (Sanford-Burnham Center for Chemical Genomics, 2008).
Out of some 220,000 compounds screened, about 1,600 (0.73%) were called active.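 Rule for the calls: active = mean inhibition across duplicate retests at 20 µM reaching about 50% (limit read from the data); inactive = the rest, inconclusive results apart.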 Many of the other results were omitted from the sample, so actives are more common in it than they were.

Molecular target: Runt-related transcription factor 1 (Homo sapiens) + Core-binding factor subunit beta (Homo sapiens) (UniProt Q01196+Q13951)
Sequence (Q01196 whole entry, looked up, the tested form may be a part): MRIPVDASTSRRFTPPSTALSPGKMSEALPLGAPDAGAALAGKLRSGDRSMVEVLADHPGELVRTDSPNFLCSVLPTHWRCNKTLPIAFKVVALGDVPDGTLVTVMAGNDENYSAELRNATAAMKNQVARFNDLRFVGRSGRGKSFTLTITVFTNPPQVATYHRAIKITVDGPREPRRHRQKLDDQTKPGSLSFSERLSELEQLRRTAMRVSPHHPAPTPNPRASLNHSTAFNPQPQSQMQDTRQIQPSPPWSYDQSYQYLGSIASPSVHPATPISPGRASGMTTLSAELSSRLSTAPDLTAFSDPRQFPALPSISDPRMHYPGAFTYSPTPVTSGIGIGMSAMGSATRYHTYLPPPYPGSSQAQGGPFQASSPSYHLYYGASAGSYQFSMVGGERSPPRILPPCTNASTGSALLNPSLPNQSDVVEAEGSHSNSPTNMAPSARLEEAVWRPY
Sequence (Q13951 whole entry, looked up, the tested form may be a part): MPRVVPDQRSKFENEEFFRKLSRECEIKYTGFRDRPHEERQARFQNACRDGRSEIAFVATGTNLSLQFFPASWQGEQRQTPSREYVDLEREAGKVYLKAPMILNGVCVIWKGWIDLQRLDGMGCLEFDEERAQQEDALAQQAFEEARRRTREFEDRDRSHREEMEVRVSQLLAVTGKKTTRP
Assay: disruptors of Runt domain/CBFb-SMMHC interaction – biochemical, FRET, Cerulean-Runt, Venus-CBFb-SMMHC, uHTS, primary screen (AID 1434);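 note: 0% = DMSO wells and 100% = wells with excess untagged CBFb-SMMHC; inhibitors lower the FRET ratio by blocking Runt binding to CBFb-SMMHC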
Conditions: Cerulean-Runt/Venus-CBFb-SMMHC FRET ratio 530/480, 1 h, at 20 µM, stronger effect = higher value

SMILES	inhibition	inhibition (retest duplicate average)
Cc1ccc(Nc2nc(N)nc(CN3CCN(Cc4ccccc4)CC3)n2)cc1Cl	1.7% (inactive)	
CCN(CC)C(=O)c1sc2nc(-c3ccccc3)ccc2c1N	15.5% (inactive)	
CCOc1ccc(C(=O)NCCCN2CCCC2=O)cc1	-3.7% (inactive)	
O=C(CNC(=O)c1ccc(-c2ccccc2)cc1)OCc1ccc(Cl)cc1	-1.6% (inactive)	
Cc1cc(C)n(CC(C)NCc2c(C(=O)N3CCOCC3)nc3c(C)cccn23)n1 (centres undefined)	-0.8% (inactive)	
CC(C)(C)c1ccc(/C=C2\Oc3c(ccc(O)c3CN3CCN(CCO)CC3)C2=O)cc1	90.1% (active)	70.6%
FC(F)(F)c1ccc(-n2cn[nH]c2=S)cc1	3.3% (inactive)	
COc1cccc2sc(NNC(=O)c3nc4ccccc4s3)nc12	3.6% (inactive)	
c1csc(-c2cn3c(n2)SCC3)c1	-6.8% (inactive)	
CCCNC(=O)N1CCN(C(=O)NCCC)CC1	2.1% (inactive)	
O=C(Nc1ccc2ccccc2c1)/C(=C\c1ccc2c(c1)OCO2)NC(=O)c1ccco1	-21.7% (inactive)	
COc1cccc(OCCCN2CCCCCC2)c1	-44.8% (inactive)	
CSc1nnc(-c2ccncc2)n1CCCN1CCCC1=O	5.9% (inactive)	
Cc1cc(C)c2nc3nc(C)cc(C)c3c(N)c2c1	60.1% (active)	71.5%
COC(=O)Cc1cc(=O)oc2c(C)c(O)ccc12	77.6% (active)	71.5%
Cc1cc(=O)[nH]c(N/N=C/c2c(C)nn(-c3ccccc3Cl)c2Cl)n1	-3% (inactive)	
O=C(CCc1ccccc1)Nc1ccc(NC(=O)C2CCCCC2)nc1	-1% (inactive)	
Cc1ccc2c(CSc3nncs3)cc(=O)oc2c1	-1% (inactive)	
COC(=O)C1=C(C)OC(N)=C(C#N)C1c1cc(OC)ccc1OC (centres undefined)	-18.1% (inactive)	
Cc1ccc(-n2ncc3c(=O)n(-c4ccc(C)c(C)c4)c(-c4ccco4)nc32)cc1	1.4% (inactive)	
CCC(C)(C)n1nnnc1CN1CCN(c2nc3ccc(C)cc3cc2C#N)CC1	54% (active)	79.1%
CCCN(CC(=O)Nc1ccc(OC)c(OC)c1)CC(=O)Nc1ccc(F)c(F)c1F	-1.9% (inactive)	
Cc1nn(C)c(C)c1S(=O)(=O)N1CCC(CO)(Cc2ccc(Cl)cc2)CC1	2.4% (inactive)	
Cc1ccc(C(=O)NCC(=O)OCC(=O)Nc2cccc(S(=O)(=O)N3CCCC3)c2)cc1C	0.1% (inactive)	

SMILES	inhibition	inhibition (retest duplicate average)
Cc1cc(C)c2nc(SCCC#N)nc(C)c2c1	-2.1% (inactive)	
Cc1cc(C)nc(SC2CCCCC2NS(=O)(=O)c2ccc(Cl)cc2)n1 (centres undefined)	2% (inactive)	
Cc1cc(C)c2nc(-c3ccco3)cc(C(=O)O)c2c1	21.4% (inactive)	
CC(=O)Oc1ccc2c(C)c(CC(C)O)c(=O)oc2c1 (centres undefined)	119% (active)	116%
Cc1ccnc(Nc2nc3ccccc3s2)n1	-5.4% (inactive)	
COc1ccc(/C=C2\SC(=S)N(CC(=O)NNC(=O)c3ccncc3)C2=O)cc1	-217% (inactive)	
COc1ccc(O[C@H]2C=C[C@@H](c3ccccc3)O[C@@H]2CO/N=C/C[C@@H]2C=C[C@H](OC(C)=O)[C@@H](COC(C)=O)O2)cc1	-12.9% (inactive)	
Cc1cc(C)c(C#N)c(SCc2[nH]nc3c2C(c2ccccc2)C(C#N)=C(N)O3)n1 (centres undefined)	-0.2% (inactive)	
CCCCc1ccc(NC(=S)N2CCCC(CO)C2)cc1 (centres undefined)	-1.7% (inactive)	
C=CCn1c(SCC(N)=O)nnc1-c1cc2c(s1)CCC(CC)C2 (centres undefined)	-3.6% (inactive)	
Cc1cccn2c(=O)c3cc(C#N)c(=O)n(CCCN4CCOCC4)c3nc12	61.6% (active)	71.6%
O=c1c2ccccc2c(-c2ccccc2)nn1Cc1ccccc1	1.4% (inactive)	
Cc1ccc(C)c(Cn2nnc3c(=O)[nH]c(C(=O)Nc4ccc(F)cc4)nc32)c1	1.2% (inactive)	
CC(C)NC(=O)C(=O)NCCCOC(C)C	-0.3% (inactive)	
CCOC(=O)NNc1cc(C(F)(F)F)ccn1	-0.5% (inactive)	
CN(C)NC(=O)c1csnc1-c1c(Cl)cccc1Cl	6% (inactive)	
Cc1ccnc(N2CCC(C(=O)NC3CCCCCC3)CC2)n1	0.3% (inactive)	
O=C(CN1CCN(S(=O)(=O)/C=C/c2ccccc2)CC1)Nc1ccc(N2CCOCC2)cc1	1.4% (inactive)	
COc1ccc(C2/C=C\CN(CC(C)C)CC(=O)N2Cc2ccc(F)cc2)cc1 (centres undefined)	0.3% (inactive)	
Cn1ncc(Br)c1C(=O)NCc1cccs1	-0.4% (inactive)	
COc1ccc(Cc2nnc(NC(=O)c3cc(OC)c(OC)c(OC)c3)s2)cc1OC	-2% (inactive)	
Cc1ccc(C2Nc3ccccc3C(=O)N2CCN2CCNC2=O)cc1 (centres undefined)	2.4% (inactive)	
CC(=O)Cc1nsc(NC(=O)c2ccc(Cl)cc2Cl)n1	-0.9% (inactive)	
COc1ccc2c(CC(=O)OCC(=O)NC(N)=O)coc2c1	2.1% (inactive)	

SMILES	inhibition	inhibition (retest duplicate average)
CC(C)Cn1c(N)c(C(=O)NCc2cccs2)c2nc3ccccc3nc21	72.8% (active)	89.8%
Cc1onc(-c2c(Cl)cccc2Cl)c1C(=O)NNC(=O)c1c(-c2c(Cl)cccc2Cl)noc1C	-0.1% (inactive)	
CCS(=O)(=O)c1ccc(O)c(NC(=O)COc2ccc(Cl)cc2)c1	0.3% (inactive)	
CC(C)N(C)C(=O)CCc1nnc(CCc2c[nH]c3ccccc23)o1	-1.1% (inactive)	
COc1ccc(Cl)cc1S(=O)(=O)N1CCC(O)(c2ccc(Cl)cc2)CC1	-1.4% (inactive)	
Cc1cc(C)nc(SCc2cn3c(C)cc(C)nc3n2)n1	-4% (inactive)	
O=[N+]([O-])c1cccc(-c2nnc3c4ccccc4c4ccccc4n23)c1	2.3% (inactive)	
CCOC(=O)C1=C(c2ccccc2)NC(=S)NC1c1ccc(Cl)cc1 (centres undefined)	-1.3% (inactive)	
COc1ccc(CCN(C)CCN2C(=O)c3ccccc3C2=O)cc1OC	6.2% (inactive)	
C/C(N)=C(/C#N)C(=O)COC(=O)CNS(=O)(=O)c1ccc(C)cc1	-1.2% (inactive)	
CCOc1cc(NC(=O)CCl)c(OCC)cc1NC(C)=O	1.1% (inactive)	
C=CCNC(=O)COC(=O)c1ccccc1C(=O)N(C)C1CCCCC1	-5.7% (inactive)	
C=CCN(CC=C)C(=O)COC(=O)c1n[nH]c2ccccc12	-3% (inactive)	
COc1ccc(C(C(=O)NC2CCCCC2)N(C(=O)CCl)c2ccccc2Cl)cc1 (centres undefined)	-1.2% (inactive)	
CNC(=O)c1cc2c(ccc3ccccc32)oc1=N	82.8% (active)	162%
Cc1ccnc(-n2sc3ccccc3c2=O)n1	54.6% (active)	58.2%
O=[N+]([O-])c1ccc2c(c1)C(N1CCOCC1)/C(=C/C1(O)CCCCC1)O2 (centres undefined)	-4.2% (inactive)	
Nc1[nH][nH]c(=O)c1N=Nc1ccc2c(c1)OCO2	-0.1% (inactive)	
N/C(=N\OC(=O)CC1CCCCC1)c1ccccc1	3.7% (inactive)	
N#Cc1c(C(F)(F)F)cc(-c2cccs2)nc1N1CCCCC1	82.5% (active)	79.2%
COc1ccccc1/C=C/C1=NC(=C\N(C)C)/C(=O)O1	89.1% (active)	91.9%
CN1CCNC(=O)C1CC(=O)NCCC1=CCCCC1 (centres undefined)	-1.1% (inactive)	
CN1C(=O)/C(=C/C=C2\SCCN2C)OC1=S	84.2% (active)	79.9%
CCc1cccc2c(=O)c(C(=O)NCCCOC)c[nH]c12	1% (inactive)	

SMILES	inhibition	inhibition (retest duplicate average)
CNC(=O)C(NC(=O)c1ccccc1)=C(C)C	-2.9% (inactive)	
CC(C)Oc1c(Br)cc(Br)cc1/C=N/NC(N)=S	-0.8% (inactive)	
CCOC(=O)CNC(=O)CSc1nnc(COc2ccc(Cl)cc2)n1CC	2.7% (inactive)	
COc1ccc(-c2nn(C)c(=O)c3ccccc23)cc1CNC(=O)C1CCCCC1	-3.9% (inactive)	
O=C(COc1cccc(F)c1)Oc1ccc(C(=O)c2ccccc2)cc1	0.2% (inactive)	
N#C/C(C(=S)Nc1ccccc1)=C1/NN=C(N2CCOCC2)N1c1ccccc1	25.1% (inactive)	
COc1ccc2c(c1)CCc1cn3ncc(C#N)c3nc1-2	89.1% (active)	74.1%
COCC(C)OC(=O)c1c(N)n(CCCN2CCOCC2)c2nc3ccccc3nc12 (centres undefined)	109% (active)	129%
CCCN1CC=C2C(C#N)=C(N)C(C#N)(C#N)C(c3cc(OC)ccc3OC)C2C1 (centres undefined)	88.4% (active)	77.5%
Cc1ccccc1NC(=O)c1nn(-c2ccc(F)c(F)c2)ccc1=O	3.1% (inactive)	
CC(C)(C)c1ccc(C(=O)NCCn2c(N)c(C#N)c3nc4ccccc4nc32)cc1	114% (active)	128%
O=C(Nc1cc2ccccc2oc1=O)C1CCCCC1	-0.3% (inactive)	
COc1ccc(C2=NN(c3ccccc3)C(c3cccs3)C2)cc1 (centres undefined)	6% (inactive)	
Cc1c(Cc2ccccc2)c(=O)oc2cc(OCC(N)=O)ccc12	2.5% (inactive)	
COCCn1c(=O)[nH]c2cc(C(=O)NCc3cccnc3)ccc2c1=O	-3.4% (inactive)	
CC/C(=N\NC(=O)c1ccccc1Cl)c1ccc(Br)s1	-0.6% (inactive)	
O=C(Oc1ccccc1)Oc1ccc2c(c1)oc(=O)c1ccccc12	-17.7% (inactive)	
O=C(CSc1nc2ccccc2o1)N/N=C/c1ccccc1C(=O)O	0.7% (inactive)	
O=c1oc2cc(O)ccc2cc1-c1ccc(F)cc1	61.6% (active)	71.5%
COCCCNC(=S)NCCNc1nc2cc(C)c(C)cc2cc1C#N	88.8% (active)	125%
NC(=O)Nc1ccccc1C(=O)NCCc1ccccc1	2.1% (inactive)	
CN(C)CCCn1c(N)c(C#N)c2nc(C#N)c(C#N)nc21	78.7% (active)	69.9%
CCn1c(NC(=O)c2ccccc2)c(-c2cccs2)c(=O)c2ccccc21	2.4% (inactive)	
